# Experimental data as given in ChEMBL document CHEMBL1157539, “Thousands of chemical starting points for antimalarial lead identification” (Nature, 2010).
# Key:
# Type in all cases: functional
# Plasmodium falciparum [1] = assay: GSK_TCMDC: Inhibition of Plasmodium falciparum 3D7 in whole red blood cells, using parasite LDH activity as an index of growth. Test compounds present at 2uM
# Plasmodium falciparum [2] = assay: GSK_TCMDC: Inhibition of Plasmodium falciparum Dd2 in whole red blood cells, using parasite LDH activity as an index of growth. Test compounds present at 2uM
# HepG2 = assay: GSK_TCMDC: Percent inhibition of human HepG2 cell line. Test compounds present at 10uM.
smiles,measurement,setting,value
O=C(O)C(F)(F)F.c1cc(CN2CCN(CCN3CCOCC3)CC2)cc(-c2csc(-c3nc4ccccc4[nH]3)c2)c1,Inhibition,Plasmodium falciparum [1],100%
same,Inhibition,Plasmodium falciparum [2],99%
same,Inhibition,HepG2,27%
O=C(Nc1ccc(Cl)cc1)c1cccc(S(=O)(=O)NC2CCN(CC3CCCCC3)CC2)c1.O=C(O)C(F)(F)F,Inhibition,Plasmodium falciparum [1],92%
same,Inhibition,Plasmodium falciparum [2],11%
same,Inhibition,HepG2,67%
Cl.Cn1ccnc1S(=O)(=O)CCNCc1ccc(-c2ccc3ncnc(Nc4ccc(OCc5cccc(F)c5)c(Cl)c4)c3c2)o1,Inhibition,Plasmodium falciparum [1],100%
same,Inhibition,Plasmodium falciparum [2],94%
same,Inhibition,HepG2,0%
Cc1[nH]c(C)c(-c2ccc(OCc3ccc(F)cc3)nc2)c(=O)c1Br,Inhibition,Plasmodium falciparum [1],97%
same,Inhibition,Plasmodium falciparum [2],97%
same,Inhibition,HepG2,41%
O=C(O)C(F)(F)F.O=S(=O)(Nc1ccc(-c2ccc(CN3CCCC3)cc2)cc1)c1cccc2cccnc12,Inhibition,Plasmodium falciparum [1],91%
same,Inhibition,Plasmodium falciparum [2],10%
same,Inhibition,HepG2,37%
Cc1cc(C)c2nc(N3CCC(C(=O)NCCCN4CCC(N5CCCCC5)CC4)CC3)sc2c1,Inhibition,Plasmodium falciparum [1],99%
same,Inhibition,Plasmodium falciparum [2],34%
same,Inhibition,HepG2,99%
COc1ccc(CNCc2ccc(-c3cccc(-c4nc5ccccc5[nH]4)c3)cc2)cc1.O=C(O)C(F)(F)F,Inhibition,Plasmodium falciparum [1],100%
same,Inhibition,Plasmodium falciparum [2],85%
same,Inhibition,HepG2,57%
COc1ccc(-c2ccc(NC(=O)c3cccc(C#N)c3)cc2)cc1CN1CCN(C)CC1.O=C(O)C(F)(F)F,Inhibition,Plasmodium falciparum [1],100%
same,Inhibition,Plasmodium falciparum [2],59%
same,Inhibition,HepG2,26%
CCc1ccc(CN2CCC(NC(=O)c3ccc(-c4ccccc4F)s3)CC2)cc1.O=C(O)C(F)(F)F,Inhibition,Plasmodium falciparum [1],80%
same,Inhibition,Plasmodium falciparum [2],12%
same,Inhibition,HepG2,35%
CCOC(=O)C1=C(C)NC2=C(C(=O)CCC2)C1c1cn(Cc2ccc(Cl)cc2Cl)nc1-c1ccccc1 (stereo not given),Inhibition,Plasmodium falciparum [1],100%
same,Inhibition,Plasmodium falciparum [2],96%
same,Inhibition,HepG2,0%
Cc1c(O)cccc1Nc1ccnc2ccc(C(F)(F)F)cc12.Cl,Inhibition,Plasmodium falciparum [1],96%
same,Inhibition,Plasmodium falciparum [2],51%
same,Inhibition,HepG2,0%
COc1ccc2nccc(N3CCC(CCNCc4ccc5c(n4)NC(=O)CS5)CC3)c2c1.Cl,Inhibition,Plasmodium falciparum [1],100%
same,Inhibition,Plasmodium falciparum [2],86%
same,Inhibition,HepG2,55%
O=C(c1cc(OC(F)(F)F)ccc1O)N1CCN(c2ccccc2)CC1,Inhibition,Plasmodium falciparum [1],88%
same,Inhibition,Plasmodium falciparum [2],1%
same,Inhibition,HepG2,0%
Cc1noc(C)c1-c1cccc(CNCc2cccc(-c3ccc(-c4nc5cc(C(F)(F)F)ccc5[nH]4)s3)c2)c1.O=C(O)C(F)(F)F,Inhibition,Plasmodium falciparum [1],100%
same,Inhibition,Plasmodium falciparum [2],95%
same,Inhibition,HepG2,23%
CN(C(=O)/C=C/c1c(Cl)cccc1Cl)C1CCN(CCCCCNC(=O)/C=C/c2ccc(Cl)c(Cl)c2)CC1,Inhibition,Plasmodium falciparum [1],92%
same,Inhibition,Plasmodium falciparum [2],62%
same,Inhibition,HepG2,78%
Oc1cccc(-c2nc(-c3ccccc3)c(-c3ccc4oc5ccc(-c6[nH]c(-c7cccc(O)c7)nc6-c6ccccc6)cc5c4c3)[nH]2)c1,Inhibition,Plasmodium falciparum [1],91%
same,Inhibition,Plasmodium falciparum [2],35%
same,Inhibition,HepG2,30%
O=C(Cc1n[nH]c(=O)c2ccccc12)Nc1cccc(C(=O)Nc2cccc(C(F)(F)F)c2)c1,Inhibition,Plasmodium falciparum [1],97%
same,Inhibition,Plasmodium falciparum [2],90%
same,Inhibition,HepG2,0%
CC(C)CNC(=O)c1cncc(-c2ccc(CNC3Cc4ccccc4C3)cc2)c1.O=C(O)C(F)(F)F,Inhibition,Plasmodium falciparum [1],99%
same,Inhibition,Plasmodium falciparum [2],37%
same,Inhibition,HepG2,5%
N#Cc1ccc(-c2ccc(C(=O)NCCCCN3CCC(c4cc(Br)c5c(c4O)CCCC5)CC3)cc2)cc1,Inhibition,Plasmodium falciparum [1],100%
same,Inhibition,Plasmodium falciparum [2],50%
same,Inhibition,HepG2,93%
COc1ccccc1CCNc1nc(C)cc(N[C@@H](CC(C)C)C(=O)NCc2cccc(F)c2)n1.O=C(O)C(F)(F)F,Inhibition,Plasmodium falciparum [1],94%
same,Inhibition,Plasmodium falciparum [2],79%
same,Inhibition,HepG2,20%
Cc1ccc2[nH]c(-c3ccccc3N)cc2c1,Inhibition,Plasmodium falciparum [1],97%
same,Inhibition,Plasmodium falciparum [2],8%
same,Inhibition,HepG2,11%
O=C(O)C(F)(F)F.OC1CCCN(Cc2ccc(-c3cccc(-c4nc5ccccc5[nH]4)c3)cc2)C1 (stereo not given),Inhibition,Plasmodium falciparum [1],86%
same,Inhibition,Plasmodium falciparum [2],0%
same,Inhibition,HepG2,14%
CC(C)CN(C)Cc1ccc(-c2ccc(-c3nc4ccccc4[nH]3)s2)cc1,Inhibition,Plasmodium falciparum [1],97%
same,Inhibition,Plasmodium falciparum [2],76%
same,Inhibition,HepG2,8%
N#Cc1cccc(NC(=O)C2=C(CCc3ccc4c(c3)OCO4)NC(=O)NC2c2cccc(C#N)c2)c1 (stereo not given),Inhibition,Plasmodium falciparum [1],96%
same,Inhibition,Plasmodium falciparum [2],47%
same,Inhibition,HepG2,3%
CC(=O)Nc1ccc(S(=O)(=O)Nc2ccc(Nc3nc(C)cc(N4CCCCC4)n3)cc2)cc1,Inhibition,Plasmodium falciparum [1],89%
same,Inhibition,Plasmodium falciparum [2],54%
same,Inhibition,HepG2,23%
O=C(/C=C/c1ccc(CNCCN2CCOCC2)cc1)NCCc1ccccc1,Inhibition,Plasmodium falciparum [1],94%
same,Inhibition,Plasmodium falciparum [2],3%
same,Inhibition,HepG2,9%
FC(F)(F)c1ccc2[nH]c(-c3ccc(-c4cccc(CNCC5CCCO5)c4)cc3)nc2c1.O=C(O)C(F)(F)F (stereo not given),Inhibition,Plasmodium falciparum [1],100%
same,Inhibition,Plasmodium falciparum [2],100%
same,Inhibition,HepG2,36%
CN(C)Cc1ccc(-c2cc3c(Nc4ccc(OCc5cccc(F)c5)c(Cl)c4)ncnc3s2)[nH]1,Inhibition,Plasmodium falciparum [1],100%
same,Inhibition,Plasmodium falciparum [2],84%
same,Inhibition,HepG2,8%
Cc1cc(N[C@@H](Cc2ccccc2)C(=O)NC2CCCC2)nc(NCCCOC(C)C)n1.O=C(O)C(F)(F)F,Inhibition,Plasmodium falciparum [1],92%
same,Inhibition,Plasmodium falciparum [2],43%
same,Inhibition,HepG2,0%
O=C(Nc1cc(Cl)cc(Cl)c1)c1cc(Cl)c(=O)n(Cc2cccc(Cl)c2)c1,Inhibition,Plasmodium falciparum [1],100%
same,Inhibition,Plasmodium falciparum [2],62%
same,Inhibition,HepG2,8%
COc1cc(NCCCNCC2c3ccccc3Oc3ccccc32)nc2ccccc12.O=C(O)C(F)(F)F,Inhibition,Plasmodium falciparum [1],99%
same,Inhibition,Plasmodium falciparum [2],66%
same,Inhibition,HepG2,99%
Cc1cc2ncc(C(N)=O)c(Nc3ccc(N4CCOCC4)cc3)c2cc1S(C)(=O)=O.Cl,Inhibition,Plasmodium falciparum [1],100%
same,Inhibition,Plasmodium falciparum [2],96%
same,Inhibition,HepG2,0%
CCNc1cc(C(=O)N[C@@H](Cc2ccc(F)c(F)c2)[C@H](O)CNCc2cccc(OC)c2)cc(N2CCCCS2(=O)=O)c1.Cl,Inhibition,Plasmodium falciparum [1],99%
same,Inhibition,Plasmodium falciparum [2],85%
same,Inhibition,HepG2,4%
O=C(Nc1ccc2nc3n(c(=O)c2c1)CCCCC3)C(=O)N1CCC(Cc2ccccc2)CC1,Inhibition,Plasmodium falciparum [1],91%
same,Inhibition,Plasmodium falciparum [2],70%
same,Inhibition,HepG2,12%
Cc1ccccc1C1CCN(C2CCC(NC(=O)/C=C/c3cccc(Cl)c3F)CC2)CC1 (stereo not given),Inhibition,Plasmodium falciparum [1],100%
same,Inhibition,Plasmodium falciparum [2],37%
same,Inhibition,HepG2,87%
CC(=O)c1cc(N2CCOCC2)ccc1N,Inhibition,Plasmodium falciparum [1],91%
same,Inhibition,Plasmodium falciparum [2],43%
same,Inhibition,HepG2,7%
COc1ccc(C(=O)CCC(=O)N(Cc2ccc(-c3ccc(CNCc4cccnc4)cn3)cc2)C2CCN(Cc3ccccc3)CC2)cc1F.O=C(O)C(F)(F)F,Inhibition,Plasmodium falciparum [1],94%
same,Inhibition,Plasmodium falciparum [2],26%
same,Inhibition,HepG2,30%
O=C(Cc1ccc(NC(=O)c2ccc(O)c(-c3ccc(Cl)c(Cl)c3)c2)cc1)NCc1cccc(C(F)(F)F)c1,Inhibition,Plasmodium falciparum [1],95%
same,Inhibition,Plasmodium falciparum [2],28%
same,Inhibition,HepG2,0%
CCc1cc(-c2onc(C(F)(F)F)c2-c2ccccc2)c(O)cc1OC,Inhibition,Plasmodium falciparum [1],98%
same,Inhibition,Plasmodium falciparum [2],73%
same,Inhibition,HepG2,16%
Cc1nn(C)cc1C(C)Nc1nncc(-c2ccc(C(F)(F)F)cc2)n1 (stereo not given),Inhibition,Plasmodium falciparum [1],100%
same,Inhibition,Plasmodium falciparum [2],99%
same,Inhibition,HepG2,0%
CSc1cccc(NC(=O)Nc2ccc(I)c(OCCN(C)C)c2)c1,Inhibition,Plasmodium falciparum [1],97%
same,Inhibition,Plasmodium falciparum [2],19%
same,Inhibition,HepG2,14%
CSC1=NC(=Nc2c(C)cccc2C)C2(CCCCC2)N1c1ccccc1Cl,Inhibition,Plasmodium falciparum [1],95%
same,Inhibition,Plasmodium falciparum [2],57%
same,Inhibition,HepG2,22%
CCc1ccc(NC(=O)c2ccc(CN3CCCN(CC4CCCCC4)CC3)cc2)cc1.O=C(O)C(F)(F)F,Inhibition,Plasmodium falciparum [1],96%
same,Inhibition,Plasmodium falciparum [2],48%
same,Inhibition,HepG2,48%
O=C(Nc1ccc2c(c1)OCO2)NC1CCN(c2ccnc(Nc3ccc(F)cc3)n2)C1 (stereo not given),Inhibition,Plasmodium falciparum [1],100%
same,Inhibition,Plasmodium falciparum [2],89%
same,Inhibition,HepG2,5%
CC1(C)N=C(N)N=C(N)N1c1ccc(Oc2ccc(Cl)cc2)c(Cl)c1,Inhibition,Plasmodium falciparum [1],97%
same,Inhibition,Plasmodium falciparum [2],20%
same,Inhibition,HepG2,13%
Cc1cc(C(=O)CN2C(=O)NC3(CCCc4ccccc43)C2=O)c(C)n1Cc1ccc(F)cc1 (stereo not given),Inhibition,Plasmodium falciparum [1],92%
same,Inhibition,Plasmodium falciparum [2],53%
same,Inhibition,HepG2,4%
CNC(=O)c1c(NC(=O)c2cccs2)sc2c1CCCC2,Inhibition,Plasmodium falciparum [1],94%
same,Inhibition,Plasmodium falciparum [2],2%
same,Inhibition,HepG2,2%
CCN(CC)CCCN(CCCN(CC)CC)c1cc(C)nc(Nc2ccc(Cl)cc2)n1.O=C(O)C(=O)O,Inhibition,Plasmodium falciparum [1],100%
same,Inhibition,Plasmodium falciparum [2],7%
same,Inhibition,HepG2,11%
CC(C)CCN1CCC(Oc2cccc(NC(=O)c3ccc(C(F)(F)F)cc3)c2)CC1.O=C(O)C(F)(F)F,Inhibition,Plasmodium falciparum [1],98%
same,Inhibition,Plasmodium falciparum [2],6%
same,Inhibition,HepG2,39%
O=C(O)C(F)(F)F.c1ccc(CCNCc2ccc(-c3cccc(CNc4ccc5ncccc5c4)c3)cc2)cc1,Inhibition,Plasmodium falciparum [1],91%
same,Inhibition,Plasmodium falciparum [2],17%
same,Inhibition,HepG2,30%
OC(CNCc1ccccc1OCc1ccccc1)c1cccc(Br)c1 (stereo not given),Inhibition,Plasmodium falciparum [1],100%
same,Inhibition,Plasmodium falciparum [2],97%
same,Inhibition,HepG2,0%
Br.CC(=O)Nc1nc(C)c(-c2csc(Nc3ccc(Cl)cc3)n2)s1,Inhibition,Plasmodium falciparum [1],96%
same,Inhibition,Plasmodium falciparum [2],93%
same,Inhibition,HepG2,14%
O=C(NCC1CN(Cc2ccc(N3CCCC3)o2)CCCO1)c1ccc2c(c1)OCO2.O=CO (stereo not given),Inhibition,Plasmodium falciparum [1],83%
same,Inhibition,Plasmodium falciparum [2],70%
same,Inhibition,HepG2,0%
CC12CC3CC(C)(C1)CC(Nc1nc(N4CCOCC4)nc4ccccc14)(C3)C2,Inhibition,Plasmodium falciparum [1],95%
same,Inhibition,Plasmodium falciparum [2],14%
same,Inhibition,HepG2,31%
COc1ccc(-c2cnc(NCc3ccccc3)nc2)cc1CNC1CCN(C)CC1.O=C(O)C(F)(F)F,Inhibition,Plasmodium falciparum [1],96%
same,Inhibition,Plasmodium falciparum [2],64%
same,Inhibition,HepG2,19%
COc1ccc(Nc2nccc(N3CCC(NC(=O)Nc4ccc5c(c4)OCO5)C3)n2)cc1 (stereo not given),Inhibition,Plasmodium falciparum [1],98%
same,Inhibition,Plasmodium falciparum [2],57%
same,Inhibition,HepG2,27%
CN(C)c1nc2cc(-n3cnc4cc(-c5ccc(Cl)cc5)sc4c3=O)ccc2n1CCCN1CCCCC1.O=C(O)C(F)(F)F,Inhibition,Plasmodium falciparum [1],97%
same,Inhibition,Plasmodium falciparum [2],23%
same,Inhibition,HepG2,55%
N#Cc1ccc(-c2ccc(C(=O)NCCCCN3CC=C(c4ccc5c(c4OCC4CC4)CCCC5)CC3)cc2)cc1,Inhibition,Plasmodium falciparum [1],100%
same,Inhibition,Plasmodium falciparum [2],83%
same,Inhibition,HepG2,22%
FC(F)(F)c1ccc2[nH]c(-c3ccc(-c4ccc(CNCc5ccccc5)cc4)cc3)nc2c1.O=C(O)C(F)(F)F,Inhibition,Plasmodium falciparum [1],100%
same,Inhibition,Plasmodium falciparum [2],96%
same,Inhibition,HepG2,22%
O=C(/C=C/c1ccc(Cl)c(Cl)c1)NCCCCCN1CCC(c2c[nH]c3ccc(O)cc23)CC1,Inhibition,Plasmodium falciparum [1],100%
same,Inhibition,Plasmodium falciparum [2],0%
same,Inhibition,HepG2,20%
